Out of some 290,000 compounds screened, about 3,000 (1%) were called active. This excerpt belongs to a sample that is enriched for actives. A number with no mark means an inactive call. No stated cut-off is given here; in the data, active means inhibition mostly above about 36% (no sharp cut-off); inactive means mostly below about 34%.
Experiment: NOD1 signaling inhibitors, primary screen, cell-based, luminescence, uHTS (AID 1578);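 further: HEK-293T reporter cells stimulated with the NOD1 agonist gamma-tri-DAP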
Conditions: NOD1-driven NF-kB luciferase reporter cells, at 4 µM, hits give high values

Structure (SMILES)	inhibition
COc1ccc2c(c1)sc1nc(=O)ccn12	-3.3%
COc1cc(-c2c(-c3cccc(C)c3)oc3ccccc23)cc(OC)c1OC	4.2%
Cc1ccc(C(=O)CCNc2ccc(Cl)cc2)o1	-29.8%
Cc1cccc(CC(=O)OCn2nnc3ccccc3c2=O)c1	-15.8%
COc1nc(NC(C)(C)C)nc(Oc2ccc(=O)n(-c3ccccc3)n2)n1	-3.3%
CC(C)Cn1c(=O)c(C(=O)Nc2ccccc2S(N)(=O)=O)c(O)c2ccccc21	-2.7%
COC(=O)c1ccc(C23CC4(C2)[C@H](CN(Cc2ccc(-c5ccccc5)cc2)[C@@H]4c2ccccc2)C3c2ccc(Cl)nc2)cc1 (stereo partly drawn)	-11.8%
CN=c1scc(-c2cccs2)n1/N=C/c1ccccc1O	107% (active)
CCOC(=O)C1CCN(C(=O)CN(c2cc(Cl)ccc2OC)S(=O)(=O)c2ccccc2)CC1	-33.5%
COc1ccc(/C=N/Nc2snc(SC)c2C#N)cc1OC	-0.1%
COc1ccccc1/C=N/N(C(C)=O)c1nc(-c2ccc(F)cc2)cs1	9.4%
CCO[C@H]1OC(C(=O)NC2CC2)=C[C@@H](c2ccc(C(F)(F)F)cc2)[C@@H]1CCCO	1.4%
COc1ccc(OCC(O)CNC2CCCC2)cc1 (stereo not drawn)	5.8%
CCOc1cc(N2CCOCC2)c(OCC)cc1NC(=O)c1nc2nccc(C)n2n1	-8.4%
Cc1cc(C2=NNC(=NC3CC3)SC2)c(C)n1-c1ccccc1	98.3% (active)
CCCOc1ccc(N2C(=O)CC(N(Cc3ccco3)C(=O)CC)C2=O)cc1 (stereo not drawn)	-3.4%
CSCC(=O)N1CCC(Oc2cccc(C(=O)NCc3ccccn3)c2)CC1	-24%
CCC(=O)c1ccc(OCC(=O)Nc2ccc(N3CCOCC3)cc2N2CCOCC2)cc1	-43.2%
Cn1ccs/c1=N\C(=O)Nc1cccc(C(F)(F)F)c1	-21.9%
Cc1ccc(-c2nc(N)sc2-c2ccccc2)cc1C	-14%
Cn1c(/C(C#N)=C(\O)c2ccc(Cl)s2)nc2ccccc21	11.7%

Structure (SMILES)	inhibition
Cc1nc(C)n(CCNC(=O)c2ccco2)n1	-15.3%
Cc1[nH]nc(Nc2ccccc2)c1[N+](=O)[O-]	75.5% (active)
CCn1c(SCC(=O)Nc2nc(-c3ccc(C)cc3)cs2)nnc1-c1ccccc1	31%
O=C(COc1ccccc1)NNc1c2ccccc2nc2ccccc12	40.5%
CCc1cccc(NC(=O)c2cnn(-c3ccccc3)c2C)c1	-1.5%
COc1ccc(-c2nc3cc(C)ccn3c2NCc2ccc3c(c2)OCO3)cc1	48.5% (active)
CN(C)c1ccc(/C=C/c2ccc3ccccc3[n+]2C)cc1	43.8%
CCC(C)[C@H](NC(=O)N1CCn2c1nc1ccccc12)C(=O)NCc1ccccc1 (stereo partly drawn)	-0.4%
CCN(CC)C(=O)C[n+]1cccc(/C=N/O)c1	-12.8%
COc1ccc(NC2CCCN(C(=O)CN3C(=O)c4ccccc4C3=O)C2)cc1OC (stereo not drawn)	-24.8%
COC(=O)CN(c1ccc(OC)c(OC)c1)S(C)(=O)=O	-16%
C=CCN(CC=C)C(=S)NC(=O)c1ccc(OC)c(Br)c1	30.4%
COc1cc(Br)c(CC(=O)O)cc1OC	4%
COC(=O)c1ccsc1NC(=O)CCc1ccccc1	-59.2%
CCOC(=O)c1c(-c2ccccc2)csc1NC(=O)C(C)NCc1ccco1 (stereo not drawn)	1.6%
O=C(O)CC(C(=O)O)N1C(=O)/C(=C/C=C/c2ccco2)SC1=S (stereo not drawn)	-8.8%
CC1(C)CC(N2CCN(c3ccccc3)CC2)=CC(=[N+]2CCCC2)C1	55%
O=C(C1=NNCC1c1ccccc1)C1OC1c1ccccc1 (stereo not drawn)	15.8%
CC(C)c1cc(NC(=O)CCl)on1	41.7% (active)
Nc1cccc(C(=O)OCC(=O)Nc2cccc3c2C(=O)c2ccccc2C3=O)c1	-3.2%
Cc1cc(NC(=O)/C=C/C(=O)N(c2ccccc2C)C(C(=O)NC2CCCC2)c2ccc(F)cc2)no1 (stereo not drawn)	30.5%

Structure (SMILES)	inhibition
Cc1csc(NC(=O)c2cc3c(s2)CCCCC3)n1	73.7% (active)
COC(=O)c1cn(NC(=O)c2ccc([N+](=O)[O-])cc2Cl)c(=O)c2ccccc12	-35.6%
COC(=O)C1(c2ccccc2)NC(c2cccs2)C2C(=O)N(C)C(=O)C21 (stereo not drawn)	-15.5%
CC12C(=O)N(Cc3ccco3)C(=O)C1C1c3ccccc3C2c2ccccc21 (stereo not drawn)	28.8%
Cc1cc(/C=C2/SC(=S)N(c3ccc([N+](=O)[O-])cc3)C2=O)c(C)n1-c1cccnc1	74.8% (active)
CCCCNC(=O)CCC(=O)Nc1ccc2nc(N3CCCCC3)cc(C)c2c1	-15.4%
CCN1CCN(c2nc3ccccc3nc2C(C#N)C(=O)OC2CCCCC2)CC1 (stereo not drawn)	81.8% (active)
CCCCN(C(=O)/C=C/c1ccc(OCC(C)C)c(OCC)c1)c1c(N)n(CCC)c(=O)[nH]c1=O	-20.9%
O=C1c2ccccc2NC(c2cccs2)N1NS(=O)(=O)c1ccccc1 (stereo not drawn)	-22.6%
O=C(COn1nnc2ccc(C(F)(F)F)cc21)Nc1c(Cl)cccc1Cl	-17.9%
O=[N+]([O-])c1cccc(OCC(O)CN2CCN(S(=O)(=O)c3cc(Cl)ccc3Cl)CC2)c1 (stereo not drawn)	15.6%
Cc1ccc(Nc2nc(CSc3nnc(-c4cccnc4)n3-c3ccccc3C)cs2)cc1	87% (active)
CC(C)Cn1c(N)c(C(=O)COC(=O)c2ccc(Cl)cc2)c(=O)n(C)c1=O	4.6%
CN(c1ncnc(N)c1[N+](=O)[O-])C1CCCCC1	80.2% (active)
COc1ccc(-c2[nH]c(-c3ccc(C)cc3)nc2SCC(=O)Nc2nccs2)cc1	-13.3%
Fc1cccc(CN2CCN(Cc3nc(CCc4ccccc4)no3)CC2)c1	-21.1%
O=C(NC(CO)c1ccccc1)c1ccco1 (stereo not drawn)	3%
Cc1oc(-c2ccc3c(c2)OCCO3)cc1C(=O)NCC(=O)O	-22.5%
CCOC(=O)C(CC)Sc1nnc2n1C(C)(C)Cc1ccccc1-2 (stereo not drawn)	-5.8%
O=C(N/N=C/c1ccc(Cl)cc1Cl)C(=O)NC1CC1	-3.9%
c1ccc(NC2=NCCN2CC2CCCC2)cc1	-17.2%

— PubChem BioAssay AID1578 (Sanford-Burnham Center for Chemical Genomics, 2009)
